# According to PubChem BioAssay (Tox21):
# Values without a mark were called inactive. Inconclusive results are not listed. Entries that show only a call come without a potency. Active and inactive are the calls of the source. Unless noted, calls come from the whole dose curve; as a rule, active = well fitted curve in the direction sought with a large enough effect in the repeat runs; inconclusive = weak or mixed curves; inactive = no such curve, though single readings can be large; an effect the other way counts as inactive or inconclusive.
# Columns and labels:
# [1] = qHTS assay for small molecule agonists of the p53 signaling pathway (AID 651631; calls by dose curve; note: nearly all actives have a fitted effect of over 15% in size; note: potency is the fitted concentration of half-maximal effect)
# Method in brief: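 Agonist mode screen using a stably integrated beta-lactamase gene under p53 response elements in HCT-116 cells. Compound exposure lasts 16 h at 37 °C; fluorescence intensity is measured following 2 h FRET substrate loading.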
# [2] = qHTS assay for small molecules that induce genotoxicity in human embryonic kidney cells expressing luciferase-tagged ATAD5 (AID 651632); note: nearly all actives have a fitted effect of over 15% in size
# Method in brief: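 Cells were seeded at 2,000 per well, dosed with compound, and incubated 16 hr at 37C in 5% CO2. Luciferase activity was then quantified after a 30 min room-temperature incubation with Amplite.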
# [3] = qHTS assay for small molecule agonists of the p53 signaling pathway - cell viability (AID 651633; calls by dose curve;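 note: p53RE-bla HCT reporter cells with a stable beta-lactamase p53 reporter; series mostly up to about 83 µM; nearly all actives have a fitted effect of over 30% in size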)
# Method in brief: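 p53RE-bla cells were treated with compound for 16 hours at 37 C. Cytotoxicity was then measured as CellTiter-Glo luminescence after 30 min at room temperature.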
# [4] = qHTS assay for small molecules that induce genotoxicity in human embryonic kidney cells expressing luciferase-tagged ATAD5 - cell viability (AID 651634; calls by dose curve; note: nearly all actives have a fitted effect of over 25% in size; note: potency is the fitted concentration of half-maximal effect)
# Method in brief: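 Cells (HEK293T, luciferase-tagged ATAD5) are seeded at 2,000 per well, dosed with compound or DMSO vehicle, and incubated 15.5 hr at 37C and 5% CO2. CellTiter-Fluor is added for 30 min before fluorescence is measured.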
# [5] = qHTS assay for small molecule disruptors of the mitochondrial membrane potential (AID 720635); note: potency is the fitted concentration of half-maximal effect
# Method in brief: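 HepG2 cells exposed to compound 1 hr at 37C, then Mito-MPS dye 30 min. Ratio read of aggregate (540/590 nm) versus monomer (490/535 nm) fluorescence.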
# [6] = qHTS assay to test for compound auto fluorescence at 460 nm (blue) in HEK293 cells (AID 720678); note: potency is the fitted concentration of half-maximal effect
# Method in brief: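 Cells were seeded and left to adhere for 4-5 hr at 37C. Compounds were then pin-transferred. After an overnight incubation at 37C under 5% CO2, intrinsic fluorescence at 405/460 nm was measured and referenced to triamterene.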
# [7] = qHTS assay to test for compound auto fluorescence at 535 nm (green) in HEK293 cells (AID 720680)
# [8] = qHTS assay to test for compound auto fluorescence at 460 nm (blue) in HEK293 cell free culture (AID 720681); note: potency is the fitted concentration of half-maximal effect
# Method in brief: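 Compounds were added to cell-free DMEM with 10% FBS and fluorescence read directly. The blue channel used 405 nm excitation and 460 nm emission, with triamterene as the reference fluorophore.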
# [9] = qHTS assay to test for compound auto fluorescence at 535 nm (green) in HEK293 cell free culture (AID 720682)
# Method in brief: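 No cells present: wells hold DMEM supplemented with 10% FBS, into which compound or vehicle is pinned. Green emission is then recorded (485 nm excitation, 535 nm emission) and scaled to fluorescein.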
# [10] = qHTS assay to test for compound auto fluorescence at 590 nm (red) in HEK293 cell free culture (AID 720683)
# Method in brief: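 Cell-free wells of DMEM with 10% FBS received compound, and intrinsic fluorescence was read at excitation/emission 540/590 nm. Values expressed as equivalence to Rose Bengal sodium.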
# [11] = qHTS assay to test for compound auto fluorescence at 590 nm (red) in HepG2 cell free culture (AID 720684)
# Method in brief: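 Rose Bengal sodium served as the reference for red signal. Test compounds were dispensed into serum-containing MEM (10% FBS) without cells, and plates were read at 540/590 nm.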
# [12] = qHTS assay to test for compound auto fluorescence at 460 nm (blue) in HepG2 cell free culture (AID 720685); note: potency is the fitted concentration of half-maximal effect
# Method in brief: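 Cell-free plates of MEM plus 10% FBS received 23 nL compound or DMSO vehicle; blue-channel (405/460 nm) intensity scored against triamterene as reference fluorophore.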
# [13] = qHTS assay to test for compound auto fluorescence at 535 nm (green) in HepG2 cell free culture (AID 720686)
# [14] = qHTS assay to test for compound auto fluorescence at 460 nm (blue) in HepG2 cells (AID 720687); note: potency is the fitted concentration of half-maximal effect
# Method in brief: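 HepG2 cells in MEM with 10% FBS, attached overnight at 37 C, were exposed to compound or DMSO for 1 hr at 37 C, 5% CO2. Blue fluorescence was read at 405/460 nm, with triamterene as reference fluorophore.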
# [15] = qHTS assay for small molecule disruptors of the mitochondrial membrane potential - cell viability (AID 720634; calls by dose curve;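 note: human HepG2 liver cancer cells; series mostly up to about 83 µM; nearly all actives have a fitted effect of over 20% in size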)
# Method in brief: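 Cytotoxicity was measured by ATP quantitation in HepG2 wells that had first been treated with compound for 1 hr and stained with m-MPI dye; CellTiter-Glo incubation was 30 min at room temperature.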
# [16] = qHTS assay to test for compound auto fluorescence at 590 nm (red) in HepG2 cells (AID 720674)
# Method in brief: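 Seeding: 2,000 HepG2 cells/well, MEM/10% FBS, overnight 37 C. Dosing: compound vs DMSO. Incubation: 1 hr, 37 C, 5% CO2. Read: fluorescence 540 ex/590 em, Rose Bengal sodium as red reference.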
# [17] = qHTS assay to test for compound auto fluorescence at 535 nm (green) in HepG2 cells (AID 720675)
# [18] = qHTS assay to test for compound auto fluorescence at 590 nm (red) in HEK293 cells (AID 720679)
# Method in brief: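 Each well held 2,000 HEK293 cells in medium containing 10% dialyzed FBS. Following 4-5 hr attachment at 37C, 23 nL test compound or DMSO was added; plates sat overnight, and red fluorescence (540/590nm) was recorded.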
# [19] = target: Glucocorticoid receptor (Homo sapiens) (UniProt P04150); assay: qHTS assay to identify small molecule agonists of the glucocorticoid receptor (GR) signaling pathway (AID 720691; active = well fitted activation curve with a large enough effect in the signal ratio in the repeat runs, not every such curve was filed as active; the % refers to the signal ratio)
# Glucocorticoid receptor (Homo sapiens), sequence (P04150 whole entry, looked up): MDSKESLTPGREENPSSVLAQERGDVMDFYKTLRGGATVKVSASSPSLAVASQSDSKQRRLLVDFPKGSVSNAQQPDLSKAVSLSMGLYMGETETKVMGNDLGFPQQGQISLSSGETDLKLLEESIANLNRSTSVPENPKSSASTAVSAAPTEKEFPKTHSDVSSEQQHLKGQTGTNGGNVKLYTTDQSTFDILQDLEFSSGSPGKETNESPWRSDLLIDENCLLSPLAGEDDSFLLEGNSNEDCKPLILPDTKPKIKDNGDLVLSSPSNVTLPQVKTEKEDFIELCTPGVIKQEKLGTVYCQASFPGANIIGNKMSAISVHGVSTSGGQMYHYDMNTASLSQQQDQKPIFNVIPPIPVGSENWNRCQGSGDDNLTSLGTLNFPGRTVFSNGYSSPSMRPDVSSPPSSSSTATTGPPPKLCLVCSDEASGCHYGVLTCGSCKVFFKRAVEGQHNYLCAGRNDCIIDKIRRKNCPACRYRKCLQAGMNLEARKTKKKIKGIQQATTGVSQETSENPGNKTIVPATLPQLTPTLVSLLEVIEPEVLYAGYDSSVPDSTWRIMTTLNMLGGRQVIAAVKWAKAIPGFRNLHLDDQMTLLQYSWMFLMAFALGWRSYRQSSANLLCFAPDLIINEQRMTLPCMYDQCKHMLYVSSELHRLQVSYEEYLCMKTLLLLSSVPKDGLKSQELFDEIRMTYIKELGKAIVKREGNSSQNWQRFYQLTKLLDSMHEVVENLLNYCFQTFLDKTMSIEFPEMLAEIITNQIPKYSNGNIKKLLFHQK
# Method in brief: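 Steps: seed GR-bla HeLa cells, incubate 4 h at 37 C/5% CO2; pin-transfer DMSO-dissolved compounds; incubate 18 h at 37 C; add LiveBLAzer B/G FRET substrate; after 2 h at room temperature, measure fluorescence.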
# [20] = target: Glucocorticoid receptor (Homo sapiens) (UniProt P04150); assay: qHTS assay to identify small molecule antagonists of the glucocorticoid receptor (GR) signaling pathway (AID 720692; active = well fitted inhibition curve with a large enough effect in the signal ratio in the repeat runs, not every such curve was filed as active; the % refers to the signal ratio)
# Method in brief: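 Antagonism was scored as loss of dexamethasone-driven (5 nM final) reporter signal in HeLa cells bearing a glucocorticoid response element–beta-lactamase construct, after 18 h compound exposure at 37 C and 2 h FRET substrate loading.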
# Tags give direction and shape of the fitted curve or compound fluorescence and quenching.
smiles,measurement,setting,value
O=C(O)c1cccc(O)c1,Potency,[1],inactive
same,Potency,[2],inactive
same,Potency,[3],inactive
same,Potency,[4],inactive
same,Potency,[5],inactive
same,Potency,[6],inactive
same,outcome,[7],inactive
same,Potency,[8],inactive
same,outcome,[9],inactive
same,outcome,[10],inactive
same,outcome,[11],inactive
same,Potency,[12],inactive
same,outcome,[13],inactive
same,Potency,[14],inactive
O=C(O)c1ccc(CO)o1,Potency,[1],inactive
same,Potency,[2],inactive
same,Potency,[3],inactive
same,Potency,[15],inactive
same,Potency,[5],inactive
same,outcome,[16],inactive
same,outcome,[17],inactive
same,Potency,[6],inactive
same,outcome,[18],inactive
same,outcome,[7],inactive
same,Potency,[8],inactive
same,outcome,[9],inactive
same,outcome,[10],inactive
same,outcome,[11],inactive
same,Potency,[12],inactive
same,outcome,[13],inactive
same,Potency,[14],inactive
same,Potency,[19],inactive
same,Potency,[20],inactive
[O]=[Bi],activation,[2],1.52% [at 8.08 µM]
same,"activity change, negative = cytotoxicity",[3],9.6% [at 8.08 µM]
same,"activity, negative = cytotoxicity",[4],17.3% [at 8.08 µM]
same,"activity change, negative = cytotoxicity",[15],7.5% [at 8.08 µM]
same,"ratio activity, negative = MMP loss",[5],14.9% [at 8.08 µM]
same,"fluorescence, relative to Rose Bengal",[16],-0.152% [at 3.72 µM]
same,"fluorescence, % of fluorescein control",[17],0.162% [at 3.72 µM]
same,"fluorescence, % of triamterene",[6],-0.117% [at 3.72 µM]
same,"fluorescence, % of fluorescein",[7],-0.0925% [at 3.72 µM]
same,"fluorescence, % of fluorescent control",[8],-0.0523% [at 3.72 µM]
same,activity change,[9],-0.0025% [at 3.72 µM]
same,"fluorescence, % of fluorescent control",[10],-0.241% [at 3.72 µM]
same,"fluorescence, % of Rose Bengal",[11],-0.0278% [at 3.72 µM]
same,"fluorescence, % of fluorescent control",[12],-0.119% [at 3.72 µM]
same,"fluorescence, % of fluorescein control",[13],-0.0086% [at 3.72 µM]
same,"fluorescence, % of fluorescent control",[14],-0.0256% [at 3.72 µM]
same,activation,[19],0.026% [at 6.9 µM]
same,"activity change, negative = inhibition",[20],-10.6% [at 7.04 µM]
CCc1c2c(nc3ccc(OC(=O)N4CCC(N5CCCCC5)CC4)cc13)-c1cc3c(c(=O)n1C2)COC(=O)[C@]3(O)CC,Potency,[1],2.66 µM (active)
same,Potency,[2],inactive
same,Potency,[4],inactive
same,Potency,[15],inactive
same,Potency,[5],11.9 µM (active)
same,outcome,[16],inactive
same,outcome,[17],inactive
same,Potency,[6],12.6 µM [fluorescent] (active)
same,outcome,[7],inactive
same,Potency,[8],12.6 µM (active)
same,outcome,[9],inactive
same,outcome,[10],inactive
same,outcome,[11],inactive
same,Potency,[12],12.6 µM [fluorescent] (active)
same,outcome,[13],inactive
same,Potency,[14],15.8 µM [fluorescent] (active)
c1cnc2c(n1)CCCC2,Potency,[1],inactive
same,Potency,[2],inactive
same,Potency,[3],inactive
same,outcome,[16],inactive
same,Potency,[6],inactive
same,outcome,[18],inactive
same,outcome,[7],inactive
same,Potency,[8],inactive
same,outcome,[9],inactive
same,outcome,[10],inactive
same,outcome,[11],inactive
same,outcome,[13],inactive
same,Potency,[14],inactive
CC(C)CCCCCOC(=O)CCCCC(=O)OCCCCCC(C)C,Potency,[2],inactive
same,Potency,[3],inactive
same,Potency,[4],inactive
same,Potency,[15],inactive
same,Potency,[5],inactive
same,outcome,[16],inactive
same,outcome,[17],inactive
same,Potency,[6],inactive
same,outcome,[7],inactive
same,Potency,[8],inactive
same,outcome,[9],inactive
same,outcome,[10],inactive
same,outcome,[11],inactive
same,Potency,[12],inactive
same,outcome,[13],inactive
same,Potency,[14],inactive
same,Potency,[19],inactive
same,Potency,[20],inactive
Cc1cc(S(=O)(=O)O)ccc1N=Nc1c(O)ccc2ccccc12,Potency,[2],inactive
same,Potency,[3],inactive
same,Potency,[4],48.6 µM (active)
same,Potency,[15],inactive
same,outcome,[16],inactive
same,outcome,[17],inactive
same,Potency,[6],inactive
same,outcome,[18],inactive
same,outcome,[7],inactive
same,Potency,[8],inactive
same,outcome,[9],inactive
same,outcome,[10],inactive
same,outcome,[11],inactive
same,outcome,[13],inactive
same,Potency,[14],inactive
CCN(Cc1cccc(S(=O)(=O)O)c1)c1ccc(C(=C2C=CC(=[N+](CC)Cc3cccc(S(=O)(=O)[O-])c3)C=C2)c2ccccc2)cc1,Potency,[2],inactive
same,Potency,[3],inactive
same,Potency,[4],inactive
same,Potency,[15],inactive
same,outcome,[16],inactive
same,outcome,[17],inactive
same,Potency,[6],inactive
same,outcome,[7],inactive
same,Potency,[8],inactive
same,outcome,[9],inactive
same,outcome,[10],inactive
same,outcome,[11],inactive
same,outcome,[13],inactive
same,Potency,[14],inactive
NC(=O)Nc1ccc(Cl)cc1,Potency,[2],inactive
same,Potency,[3],inactive
same,Potency,[4],inactive
same,Potency,[15],inactive
same,Potency,[5],inactive
same,outcome,[16],inactive
same,outcome,[17],inactive
same,outcome,[18],inactive
same,Potency,[8],inactive
same,outcome,[9],inactive
same,outcome,[10],inactive
same,outcome,[11],inactive
same,Potency,[12],inactive
same,outcome,[13],inactive
same,Potency,[14],inactive
same,Potency,[19],inactive
